Measurements reported in PubChem BioAssay AID602382 (Sanford-Burnham Center for Chemical Genomics, 2012).
Some of the results follow. Calls of active or inactive are those of the source. No rule for the calls is given here.

assay: spectral interference with molecular beacon fluorescence, dose response, artefact control for DNMT1 inhibitor project, biochemical, fluorescent molecular beacon (AID 602382); conditions: spectral interference counter-screen

Structure (SMILES) | IC50
NC(CSC(c1ccccc1)(c1ccccc1)c1ccc(-c2ccccc2)cc1)C(=O)O (stereo not given) | > 99 µM (inactive)
COc1ccc(Br)cc1/C=N/Nc1ccc(S(=O)(=O)Nc2ccccc2C(=O)O)cc1[N+](=O)[O-] | > 99 µM (inactive)
COc1ccc(C(=O)/C=C/c2ccc(-c3ccccc3)cc2)cc1CSCC(=O)O | > 99 µM (inactive)
COc1ccc(Cc2nnc(NC(=O)Cc3cccs3)s2)cc1 | > 99 µM (inactive)
O=C(COc1ccc(/C=N/NC(=O)c2ccc(O)cc2)cc1)Nc1ccc([N+](=O)[O-])cc1 | > 99 µM (inactive)
Cc1ccc(/C=C/C(=O)Nc2ccc([N+](=O)[O-])c(NC(=O)/C=C/c3ccc(C)o3)c2)o1 | > 99 µM (inactive)
Cc1ccccc1NC(=O)CN1C(=O)N/C(=C\c2cccn2-c2cccc(C(=O)O)c2)C1=O | > 99 µM (inactive)
O=C(Oc1ccc(-c2nc(-c3ccccn3)no2)cc1)c1ccccc1 | > 99 µM (inactive)
CCOC(=O)C(NC(=O)CC(C)C)(Nc1sc2c(c1C(N)=O)CCCC2)C(F)(F)F (stereo not given) | > 99 µM (inactive)
O=C(CSc1nc2ccccc2c(=O)[nH]1)Nc1nc(-c2ccc(Br)cc2)cs1 | > 99 µM (inactive)
